tim10-1 inh: inhibits growth of tim10-1 mutant yeast. S. cerevisiae tim10-1 ts strain growth, BacTiter-Glo, 24 h. 330,000 tested, 2.2% active. inhibition, % at 20 µM. AID 463190;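 active means inhibition of at least 40%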;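 further: mutant grown at 25 °C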
tim23-1 inh: growth inhibitors of tim23-1 mutant yeast; S. cerevisiae tim23-1 growth, BacTiter-Glo luminescence, 24 h; inhibition, % at 20 µM; 330,000 tested, 1.3% active;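 active means growth inhibition of the mutant yeast at or above 50%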;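 further: temperature-sensitive mutant grown at 25 °C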
TIM10 inh: inhibits growth of TIM10 yeast strain; inhibition, % at 10 µM; S. cerevisiae TIM10 strain growth, BacTiter-Glo luminescence, 24 h; 330,000 tested, 1.4% active;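 active means inhibition of 40% or more at the single tested concentration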;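 further: wild-type TIM10 isogenic control strain grown at permissive 25 °C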
PfHsp90 yeast 2: reduces growth (ATP signal) of yeast expressing P. falciparum Hsp90; AID 504621; S. cerevisiae expressing PfHsp90, BacTiter-Glo ATP, 48 h; yeast lacking PDR1 and PDR3 efflux regulators; 310,000 tested, 0.32% active; inhibition, % at 9.4 µM;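 active means every replicate shows inhibition above about 80%, whatever the replicate mean, limit read from the data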
Rce1 inh: blocks yeast Ras-converting enzyme; Q03530; yeast membranes, quenched prenylated peptide cleavage fluorescence; calls only; 290,000 tested, 0.27% active;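 active means fall in fluorescence gain of 50% or more versus controls, with final raw signal at or below 3038400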
Target sequence (Q03530 whole entry, looked up): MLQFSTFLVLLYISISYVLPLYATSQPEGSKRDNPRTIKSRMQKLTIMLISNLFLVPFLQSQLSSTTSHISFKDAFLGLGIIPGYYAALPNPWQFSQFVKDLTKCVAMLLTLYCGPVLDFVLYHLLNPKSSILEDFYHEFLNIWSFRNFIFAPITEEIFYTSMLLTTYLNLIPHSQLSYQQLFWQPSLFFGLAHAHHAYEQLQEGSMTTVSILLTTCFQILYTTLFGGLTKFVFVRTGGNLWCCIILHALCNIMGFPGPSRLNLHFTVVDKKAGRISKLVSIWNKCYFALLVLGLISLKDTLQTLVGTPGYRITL
TIM10 conf: confirmation of TIM10 yeast growth inhibitors; shares compounds with TIM10 inh; S. cerevisiae tim10 strain growth, BacTiter-Glo luminescence, 24 h; inhibition, % at 10 µM; 4,600 tested, 63% active;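 active means inhibition of yeast growth at or above a set limit in either of two replicates at 10 µM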; further: this counterscreen used the strain with wild-type TIM10
Of the large screens only hits and unclear results are named; the others gave an inactive call (follow-up assays come after a bar, where shown). In the library only some 3.7% were active in any assay of this set; here they are far more common.

O=C(COc1ccc2c(c1)CCC2)N1CCc2ccccc21	TIM10 inh 45 (no result: PfHsp90 yeast 2) | TIM10 conf 37
COc1cccc(N2CCN(C(=O)c3ccc4nc(N5CCC(C)CC5)sc4c3)CC2)c1	TIM10 inh 42 (no result: PfHsp90 yeast 2) | TIM10 conf 42
Cc1ccc(S(=O)(=O)NCc2ccccc2)cc1C(=O)NCC(C)(C)N1CCOCC1	none
N#C/C(=N\Nc1cccc([N+](=O)[O-])c1)C(=O)c1ccc(Br)cc1	none
O=C(Nc1ccc(N2CCCCC2)c(Cl)c1)c1ccc2c(c1)OCCO2	TIM10 inh 45 | TIM10 conf inactive
CCCCN1CCN=C1Nc1ccccc1	none
CC(=O)N/C(=C\c1ccccc1)C(=O)OCC(=O)NC1CCCC1	none
O=C1CC(c2ccccc2)CC(O)=C1C=Nc1ccccc1 (stereo not given)	none
Cc1sc(NC(=O)c2cccs2)nc1-c1ccccc1	TIM10 inh 47 (no result: PfHsp90 yeast 2) | TIM10 conf inactive
CCOc1cc(/C=C2\SC(=NC)N(C)C2=O)c(Br)cc1OC(C)=O	TIM10 inh 82 | TIM10 conf inactive
CCOc1ccc(/C=C2\N=C(c3cccs3)OC2=O)cc1OC	none (no result: PfHsp90 yeast 2)
N/C(Cc1cccc2ccccc12)=N\OC(=O)Cc1cccs1	TIM10 inh 49 | TIM10 conf 38
O=C(NC(=S)Nc1ccccn1)c1cc(-c2ccccc2)nc2ccccc12	TIM10 inh 47 | TIM10 conf inactive
CC(C)(CNC(=O)c1ccc(S(=O)(=O)N2CCCC2)cc1)N1CCOCC1	none
COc1c(O)cccc1/C=N/NC(=O)Cn1ccnc1C	none
Oc1ccc(N=Nc2c(O)ccc3ccccc23)cc1	TIM10 inh 54, PfHsp90 yeast 2 127 | TIM10 conf 65
O=C(Oc1ccc2c(=O)c(Oc3ccc4ccccc4c3)coc2c1)c1ccco1	none
Cc1[nH]n(-c2ccc(C(=O)O)cc2)c(=O)c1CCO	none (no result: tim10-1 inh, tim23-1 inh, TIM10 inh, Rce1 inh)
N/C(=N\OC(=O)c1ccc(=O)n(Cc2ccccc2)c1)c1ccccn1	none
COCC(C)n1c(C)cc(C(=O)COC(=O)c2c(C)nn(-c3ccccc3)c2C)c1C (stereo not given)	TIM10 inh 43 | TIM10 conf inactive
C=CCc1cc(C(=O)N2CCCCC2)ccc1O	none (no result: PfHsp90 yeast 2)
CCOCCCNC(=O)/C(C#N)=C/c1cc(OC)c(O)c([N+](=O)[O-])c1	none
O=C(CNC(=O)c1ccc(Cl)cc1)c1ccc(Br)cc1	none
CCn1nnc(-c2ccccc2NC(=O)C(F)(F)F)n1	none
CC(=O)NC(CC(=O)Oc1ccc(C)cc1Br)c1ccccc1 (stereo not given)	none
O=C(C1Cc2ccccc2CN1S(=O)(=O)c1cccs1)N1CCCCCC1 (stereo not given)	TIM10 inh 44 | TIM10 conf 33
Cc1ccc(S(=O)(=O)N(C)CC(=O)O/N=C(\N)c2ccccn2)cc1	none
Cc1nc(S/C(C(=O)O)=C2/C(=O)Nc3ccccc32)n[nH]1	TIM10 inh 41 | TIM10 conf 38
COc1ccc(C2=CC(c3ccco3)n3ncnc3N2)cc1 (stereo not given)	none (no result: Rce1 inh)
COC(=O)C1C2C=CC3(CN(c4cccc(C)c4)C(=O)C13)O2 (stereo not given)	TIM10 inh 94 | TIM10 conf inactive
Cc1c(C(=O)C(=O)N2CCN(C)CC2)c2ccccc2n1C	none
O=C(CSc1ccc2nnc(CCNC(=O)c3ccccc3)n2n1)Nc1ccc(F)cc1F	none
O=C(Cc1ccc(Cl)cc1Cl)OCC(=O)N1CCN(C(=O)c2ccco2)CC1	none (no result: Rce1 inh)
CCn1c(SCC(N)=O)nc2sc3c(c2c1=O)CCCC3	none
Oc1c(Br)cc(/C=N/n2c(-c3ccccc3)n[nH]c2=S)c(Br)c1O	none (no result: tim10-1 inh, tim23-1 inh, TIM10 inh, PfHsp90 yeast 2)
O=S(=O)(c1ccc(Br)cc1F)N1CC[C@H](O)C1	none (no result: tim10-1 inh, tim23-1 inh, TIM10 inh, Rce1 inh)
Cc1ccc(C)c(-c2cc(C(=O)Nc3nccs3)c3ccccc3n2)c1	TIM10 inh 47 | TIM10 conf 42
S=C(NCCc1ccccc1)N/N=C/c1cccs1	TIM10 inh 41 (no result: PfHsp90 yeast 2) | TIM10 conf 38
O=C(OCCOc1ccccc1)c1n[nH]c2ccccc12	none (no result: Rce1 inh)
CON(C)c1nc(OCCNC(=O)OCc2ccc(Cl)cc2C)nc(N(C)C)n1	none
CC1CCCC(NC(=O)c2ccc3c(c2)OCCO3)C1C (stereo not given)	none (no result: Rce1 inh)
Cc1ccc(C(=O)/C=C/c2ccc3c(c2)OCCO3)c(O)c1	TIM10 inh 52 | TIM10 conf 52
Cc1cccc(NC(=O)c2ccc([N+](=O)[O-])o2)n1	TIM10 inh 60 (no result: PfHsp90 yeast 2) | TIM10 conf inactive
Cc1ccc(Cc2cnc(NC(=O)c3cccs3)s2)cc1	TIM10 inh 54 | TIM10 conf inactive
CCOc1cc2c(cc1OCC)C(c1ccc(C(=O)O)cc1)NCC2 (stereo not given)	none
O=C(Nc1cccc(F)c1)c1ccc2c(c1)OCCO2	TIM10 inh 41 | TIM10 conf 53
O=C(Nc1ccccc1-c1ccccc1)C12CC3CC(CC(C3)C1)C2	TIM10 inh 50 | TIM10 conf 39
Clc1c(CSc2nc3ccccc3o2)nc2ccccn12	TIM10 inh 43 | TIM10 conf inactive
COc1nc(Cl)cn(-c2ccc(C)cc2)c1=O	none
Cc1ccc(NC(=O)c2ccc3c(c2)OCCO3)cc1S(=O)(=O)Nc1cccc(Cl)c1	TIM10 inh 43 | TIM10 conf inactive
CCOc1cc(/C=C2/C(=O)ON=C2C)ccc1O	none
O=C1NC(=S)S/C1=C\c1coc2ccccc2c1=O	TIM10 inh 44 | TIM10 conf inactive
O=C1/C(=C/c2ccccc2[N+](=O)[O-])COc2ccccc21	TIM10 inh 79 | TIM10 conf 89
CCCc1ccc(Oc2c(-c3ccc(O)c(C)c3O)n[nH]c2C)cc1	TIM10 inh 63 | TIM10 conf 73
CC(=O)Nc1cccc(NC(=O)CSc2nc(=O)n(Cc3ccccn3)c3c2CCC3)c1	TIM10 inh 97 (no result: PfHsp90 yeast 2) | TIM10 conf inactive
Cc1nc2ccc(NC(=O)c3ccc([N+](=O)[O-])cc3[N+](=O)[O-])cc2s1	TIM10 inh 42 | TIM10 conf inactive
Cc1cc(C(=O)N2CCCC(C(=O)c3ccc4ccccc4c3)C2)nn1C (stereo not given)	none
CC(=O)C1=C(c2ccccc2)OC(N)=C(C#N)C1c1ccccc1F (stereo not given)	none
O=C(Nc1nc(-c2cccs2)cs1)c1ccc([N+](=O)[O-])o1	TIM10 inh 63, PfHsp90 yeast 2 84 (no result: Rce1 inh) | TIM10 conf 87
O=C(/C=C/c1c(F)cccc1Cl)c1ccc(O)cc1	TIM10 inh 74 | TIM10 conf 62
Cc1ccccc1NC(=S)N1CCN(c2ccccc2C)CC1	none
CCCn1cc(NC(=O)c2cc(-c3ccccc3)on2)cn1	TIM10 inh 43 | TIM10 conf 41
O=C(Nc1cccc(Cl)c1)N1CCN(Cc2ccccc2)CC1	none
COc1ccccc1NC(=S)N/N=C/c1ccc(O)cc1	TIM10 inh 53 | TIM10 conf inactive

From PubChem
